In PubChem BioAssay (EPA / NIEHS):
Inconclusive results are not listed. Active and inactive are the calls of the source. The calls were made as follows, unless noted: active = hit-call score of the fitted dose curve at least 0.9, where 1 is the maximum; inactive = score below 0.9.

Tests used:
[1] = molecular target: Retinoic acid receptor RXR-alpha (Homo sapiens) (UniProt P19793); assay: ATG_RXRa_TRANS: Attagene TRANS-FACTORIAL HepG2 Assay for human Retinoid X Receptor alpha (RXRa) (AID 2283012; active = hit-call score of the fitted dose curve at least 0.9, where 1 is the maximum)
How it was run: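 Measures exogenous chimeric NR-GAL4 activity in transfected HepG2 liver cells after 24 h of dosing. Induced reporter mRNA was detected by RT-PCR with capillary electrophoresis, and gain of signal was analysed against DMSO.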

[2] = molecular target: human Retinoid X Receptor beta (RXRb), RXRB (gene 6257) (UniProt P28702); assay: ATG_RXRb_TRANS: Attagene TRANS-FACTORIAL HepG2 Assay for human Retinoid X Receptor beta (RXRb) (AID 2283013; active = hit-call score of the fitted dose curve at least 0.9, where 1 is the maximum)
How it was run: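 Chimeric receptor-Gal4 activity was assessed in transiently transfected human HepG2 cells after 24 h exposure. Transcripts from GAL4-UAS reporters were quantified by fluorescent RT-PCR and capillary electrophoresis, with DMSO as negative control and baseline.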

[3] = read-out: E-selectin (Homo sapiens) (UniProt P16581); assay: BSK_3C_Eselectin: BioMAP Diversity Plus: 3C Assay for Eselectin Biomarker Activity (AID 2283015); conditions: primary human endothelial cells (HUVEC); actives raise or lower the signal;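 also: cell surface E-selectin protein quantified by ELISA 24 h after dosing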
How it was run: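 HUVEC, 3C stimulation; compound exposure 24 h; E-selectin by ELISA; gain- or loss-of-signal fitted bidirectionally vs DMSO baseline.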

[4] = read-out: Interleukin-1 alpha (IL1a), IL1A (gene 3552); assay: BSK_BE3C_IL1a: BioMAP Diversity Plus: BE3C Assay for Interleukin-1 alpha (IL1a) Biomarker Activity (AID 2283016); conditions: primary human bronchial epithelial cells; actives raise or lower the signal
How it was run: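 Signal from IL-1a ELISA, taken 24 h after chemical dosing of human bronchial epithelial cells, is compared with DMSO as baseline using bidirectional curve fitting.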

[5] = read-out: Monocyte Chemoattractant Protein-1 (MCP1), CCL2 (gene 6347); assay: BSK_3C_MCP1: BioMAP Diversity Plus: 3C Assay for Monocyte Chemoattractant Protein-1 (MCP1) Biomarker Activity (AID 2283017); conditions: primary human endothelial cells (HUVEC); actives raise or lower the signal
How it was run: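 HUVEC, 3C system; 24 h chemical exposure; MCP-1 by ELISA; bidirectional curve fit vs DMSO baseline.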

[6] = read-out: Monocyte Chemoattractant Protein-1 (MCP1), CCL2 (gene 6347); assay: BSK_4H_MCP1: BioMAP Diversity Plus: 4H Assay for Monocyte Chemoattractant Protein-1 (MCP1) Biomarker Activity (AID 2283018); conditions: primary human endothelial cells (HUVEC); actives raise or lower the signal
How it was run: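 Endothelial cells from umbilical vein were treated with test chemical, then after 24 h MCP-1 levels were quantified by ELISA; endpoint values came from bidirectional fitting with DMSO as baseline of activity.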

[7] = read-out: Human Leukocyte Antigen - DR isotype (HLADR), HLA-DRA (gene 3122); assay: BSK_3C_HLADR: BioMAP Diversity Plus: 3C Assay for Human Leukocyte Antigen - DR isotype (HLADR) Biomarker Activity (AID 2283019); conditions: primary human endothelial cells (HUVEC); actives raise or lower the signal
How it was run: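 HUVEC, 3C stimulation, 24 h post-dose; HLA-DR by ELISA; bidirectional curve fit vs DMSO baseline; gain or loss of signal scored.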

[8] = read-out: Interleukin-8 (IL8), CXCL8 (gene 3576); assay: BSK_3C_IL8: BioMAP Diversity Plus: 3C Assay for Interleukin-8 (IL8) Biomarker Activity (AID 2283020); conditions: primary human endothelial cells (HUVEC); actives raise or lower the signal
How it was run: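 Endothelial primary cells of human umbilical vein origin are dosed with chemical; after 24 h the IL-8 biomarker is measured by ELISA, and concentration–response is fitted in both directions versus DMSO.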

[9] = read-out: Monokine induced gamma interferon (MIG), CXCL9 (gene 4283); assay: BSK_3C_MIG: BioMAP Diversity Plus: 3C Assay for Monokine induced gamma interferon (MIG) Biomarker Activity (AID 2283021); conditions: primary human endothelial cells (HUVEC); actives raise or lower the signal
How it was run: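 Endothelial primary cells (human umbilical vein) are dosed with test chemical in the 3C system. MIG levels are measured by ELISA at 24 h and fitted in both directions relative to DMSO.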

[10] = molecular target: human Vitamin D Receptor (VDR), VDR (gene 7421) (UniProt P11473); assay: ATG_VDR_TRANS: Attagene TRANS-FACTORIAL HepG2 Assay for human Vitamin D Receptor (VDR) (AID 2283022; active = hit-call score of the fitted dose curve at least 0.9, where 1 is the maximum)
How it was run: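 RT-PCR/capillary electrophoresis read-out of reporter mRNA induction in transiently transfected HepG2; 24 h dosing; chimeric NR-Gal4 (TRANS format); gain-of-signal fit against DMSO baseline.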

[11] = BSK_3C_SRB: Viability Assessment in the BioMAP Diversity Plus: 3C Assay (AID 2283023); conditions: primary human endothelial cells (HUVEC);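 also: fitted both ways against DMSO so a hit may be signal rise or drop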
How it was run: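 HUVEC, 24 h post-dose; 10% TCA fix, 0.1% SRB stain, A560 nm. Bidirectional curve fit vs DMSO negative control.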

[12] = read-out: Matrix Metallopeptidase 1 (MMP1), MMP1 (gene 4312); assay: BSK_BE3C_MMP1: BioMAP Diversity Plus: BE3C Assay for Matrix Metallopeptidase 1 (MMP1) Biomarker Activity (AID 2283024); conditions: primary human bronchial epithelial cells; actives raise or lower the signal
How it was run: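 MMP1 signal, measured by ELISA after a 24 h chemical exposure of human primary bronchial epithelial cells, is analysed with bidirectional fitting using DMSO as negative control.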

[13] = BSK_4H_SRB: Viability Assessment in the BioMAP Diversity Plus: 4H Assay (AID 2283027); conditions: primary human endothelial cells (HUVEC);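 also: cells exposed to compound for 24 h before staining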;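 as to AC50: curves fitted both ways versus DMSO so AC50 may be loss or gain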
How it was run: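 Cytotoxicity readout: sulforhodamine B (0.1%) staining of total protein after 10% TCA fixation, measured at 560 nm in human umbilical vein endothelium at 24 h. DMSO set the baseline; fitting was bidirectional.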

[14] = BSK_BE3C_SRB: Viability Assessment in the BioMAP Diversity Plus: BE3C Assay (AID 2283028); conditions: primary human bronchial epithelial cells
How it was run: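 Primary human bronchial epithelium; chemical dosing, 24 h; 10% TCA fix, 0.1% SRB stain, A560; bidirectional fit vs DMSO baseline.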

[15] = read-out: Thrombomodulin, THBD (gene 7056); assay: BSK_3C_Thrombomodulin: BioMAP Diversity Plus: 3C Assay for Thrombomodulin Biomarker Activity (AID 2283029); conditions: primary human endothelial cells (HUVEC); actives raise or lower the signal
How it was run: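 Endothelial cells from umbilical vein are dosed with test chemical and incubated 24 h. Thrombomodulin is then quantified by ELISA, with DMSO serving as negative control and activity baseline.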

[16] = BSK_3C_Vis: BioMAP Diversity Plus: 3C Assay for Morphology Visualization (AID 2283025); conditions: primary human endothelial cells (HUVEC);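 also: fitted both ways so gain or loss versus DMSO counts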
How it was run: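 Morphology read by light microscopy serves as a background control for the multiplexed 3C assay in human umbilical vein endothelial cells, taken 24 h after dosing, with DMSO as the negative control and bidirectional curve fitting.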

[17] = read-out: Pselectin, SELP (gene 6403); assay: BSK_4H_Pselectin: BioMAP Diversity Plus: 4H Assay for Pselectin Biomarker Activity (AID 2283026); conditions: primary human endothelial cells (HUVEC); actives raise or lower the signal
How it was run: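 Endothelial primary cells (human umbilical vein) are dosed, incubated 24 h, and assayed for surface P-selectin by ELISA; responses in either direction are fitted relative to the DMSO negative control.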

[18] = molecular target: human RAR-related Orphan Receptor gamma (RORg), RORC (gene 6097) (UniProt P51449); assay: ATG_RORg_TRANS: Attagene TRANS-FACTORIAL HepG2 Assay for human RAR-related Orphan Receptor gamma (RORg) (AID 2283011; active = hit-call score of the fitted dose curve at least 0.9, where 1 is the maximum)
How it was run: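 Transient MRTU transfection of HepG2 (TRANS format, exogenous NR-Gal4 chimera). 24 h dosing. Total RNA → oligo(dT) RT → PCR → 6-FAM labelling → HpaI cut → CE. Gain vs DMSO.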

[19] = molecular target: human Thyroid Receptor alpha (THRa1), THRA (gene 7067) (UniProt P10827); assay: ATG_THRa1_TRANS: Attagene TRANS-FACTORIAL HepG2 Assay for human Thyroid Receptor alpha (THRa1) (AID 2283014; active = hit-call score of the fitted dose curve at least 0.9, where 1 is the maximum)
How it was run: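 Transient HepG2 transfection, NR-Gal4 chimera driving GAL4-UAS reporters; 24 h compound exposure; total RNA, oligo(dT) RT, PCR, fluorescent primer extension, capillary electrophoresis. Upward direction vs DMSO control.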

Measured: AC50

E-selectin (Homo sapiens), sequence (P16581 whole entry, looked up): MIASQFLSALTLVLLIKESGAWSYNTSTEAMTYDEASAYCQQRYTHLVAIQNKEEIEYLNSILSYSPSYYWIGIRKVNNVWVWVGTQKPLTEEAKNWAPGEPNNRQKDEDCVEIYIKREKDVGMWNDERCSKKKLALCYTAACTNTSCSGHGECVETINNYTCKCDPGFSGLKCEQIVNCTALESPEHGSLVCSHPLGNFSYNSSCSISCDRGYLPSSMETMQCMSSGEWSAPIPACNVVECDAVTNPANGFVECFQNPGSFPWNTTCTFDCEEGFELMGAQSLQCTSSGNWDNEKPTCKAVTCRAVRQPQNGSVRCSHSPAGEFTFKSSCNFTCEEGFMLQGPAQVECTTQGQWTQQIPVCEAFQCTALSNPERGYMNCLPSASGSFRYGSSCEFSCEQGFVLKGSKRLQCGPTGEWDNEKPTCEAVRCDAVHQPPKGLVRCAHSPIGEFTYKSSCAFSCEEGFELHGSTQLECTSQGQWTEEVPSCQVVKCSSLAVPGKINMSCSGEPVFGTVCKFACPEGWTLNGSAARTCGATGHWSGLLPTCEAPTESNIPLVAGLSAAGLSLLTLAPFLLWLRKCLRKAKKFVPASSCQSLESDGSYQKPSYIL
Retinoic acid receptor RXR-alpha (Homo sapiens), sequence (P19793 whole entry, looked up, the tested form may be a part): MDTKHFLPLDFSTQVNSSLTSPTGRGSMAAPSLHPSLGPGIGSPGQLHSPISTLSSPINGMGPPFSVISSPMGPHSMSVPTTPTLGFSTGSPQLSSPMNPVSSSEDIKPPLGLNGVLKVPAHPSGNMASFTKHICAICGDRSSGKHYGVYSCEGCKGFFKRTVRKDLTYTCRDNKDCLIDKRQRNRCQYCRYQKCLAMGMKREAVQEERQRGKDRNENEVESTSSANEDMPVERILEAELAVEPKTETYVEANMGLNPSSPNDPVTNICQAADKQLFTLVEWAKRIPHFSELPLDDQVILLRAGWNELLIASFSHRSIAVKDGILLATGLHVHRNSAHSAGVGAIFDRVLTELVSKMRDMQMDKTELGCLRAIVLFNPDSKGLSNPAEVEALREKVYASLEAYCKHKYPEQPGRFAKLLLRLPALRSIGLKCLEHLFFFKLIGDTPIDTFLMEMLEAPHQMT
human Retinoid X Receptor beta (RXRb), RXRB (gene 6257), sequence (P28702 whole entry, looked up, the tested form may be a part): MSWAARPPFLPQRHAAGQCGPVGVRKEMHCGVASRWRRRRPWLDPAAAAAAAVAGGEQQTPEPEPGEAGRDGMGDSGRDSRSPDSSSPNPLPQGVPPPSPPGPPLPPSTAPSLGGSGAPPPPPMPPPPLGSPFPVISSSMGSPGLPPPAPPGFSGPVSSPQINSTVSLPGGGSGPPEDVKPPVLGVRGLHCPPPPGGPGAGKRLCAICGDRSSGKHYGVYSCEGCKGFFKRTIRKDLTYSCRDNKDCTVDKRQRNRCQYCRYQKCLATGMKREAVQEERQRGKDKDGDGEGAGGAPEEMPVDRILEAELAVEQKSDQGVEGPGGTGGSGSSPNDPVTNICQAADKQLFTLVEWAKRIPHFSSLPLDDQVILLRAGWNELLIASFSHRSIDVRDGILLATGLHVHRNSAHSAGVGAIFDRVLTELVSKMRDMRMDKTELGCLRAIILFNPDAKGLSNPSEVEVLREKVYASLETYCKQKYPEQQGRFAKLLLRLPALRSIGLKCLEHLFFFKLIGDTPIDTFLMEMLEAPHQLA
human Vitamin D Receptor (VDR), VDR (gene 7421), sequence (P11473 whole entry, looked up, the tested form may be a part): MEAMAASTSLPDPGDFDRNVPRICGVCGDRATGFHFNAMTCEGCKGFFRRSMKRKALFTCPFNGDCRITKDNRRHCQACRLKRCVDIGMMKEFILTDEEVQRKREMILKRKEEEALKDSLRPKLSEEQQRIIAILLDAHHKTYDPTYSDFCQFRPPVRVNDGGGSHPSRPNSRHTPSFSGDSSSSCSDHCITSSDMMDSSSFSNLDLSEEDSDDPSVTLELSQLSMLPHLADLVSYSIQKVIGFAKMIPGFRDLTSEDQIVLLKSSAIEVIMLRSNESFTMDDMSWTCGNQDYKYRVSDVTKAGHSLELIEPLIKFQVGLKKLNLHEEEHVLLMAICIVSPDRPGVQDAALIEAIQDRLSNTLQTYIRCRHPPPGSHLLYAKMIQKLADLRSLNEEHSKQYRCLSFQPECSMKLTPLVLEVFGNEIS
human RAR-related Orphan Receptor gamma (RORg), RORC (gene 6097), sequence (P51449 whole entry, looked up, the tested form may be a part): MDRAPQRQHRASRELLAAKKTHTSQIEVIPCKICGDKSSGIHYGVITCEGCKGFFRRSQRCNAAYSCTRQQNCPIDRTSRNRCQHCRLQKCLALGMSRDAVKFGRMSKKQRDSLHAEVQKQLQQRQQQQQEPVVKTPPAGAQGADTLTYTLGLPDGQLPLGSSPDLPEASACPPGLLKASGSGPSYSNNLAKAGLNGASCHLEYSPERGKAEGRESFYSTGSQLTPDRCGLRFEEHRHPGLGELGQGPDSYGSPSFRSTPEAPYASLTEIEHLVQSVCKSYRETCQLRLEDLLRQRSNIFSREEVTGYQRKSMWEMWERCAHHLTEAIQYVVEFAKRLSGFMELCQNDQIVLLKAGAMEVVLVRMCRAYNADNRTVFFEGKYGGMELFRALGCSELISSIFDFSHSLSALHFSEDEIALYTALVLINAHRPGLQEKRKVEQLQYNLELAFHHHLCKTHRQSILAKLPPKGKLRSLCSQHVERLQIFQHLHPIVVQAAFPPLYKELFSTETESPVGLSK
human Thyroid Receptor alpha (THRa1), THRA (gene 7067), sequence (P10827 whole entry, looked up, the tested form may be a part): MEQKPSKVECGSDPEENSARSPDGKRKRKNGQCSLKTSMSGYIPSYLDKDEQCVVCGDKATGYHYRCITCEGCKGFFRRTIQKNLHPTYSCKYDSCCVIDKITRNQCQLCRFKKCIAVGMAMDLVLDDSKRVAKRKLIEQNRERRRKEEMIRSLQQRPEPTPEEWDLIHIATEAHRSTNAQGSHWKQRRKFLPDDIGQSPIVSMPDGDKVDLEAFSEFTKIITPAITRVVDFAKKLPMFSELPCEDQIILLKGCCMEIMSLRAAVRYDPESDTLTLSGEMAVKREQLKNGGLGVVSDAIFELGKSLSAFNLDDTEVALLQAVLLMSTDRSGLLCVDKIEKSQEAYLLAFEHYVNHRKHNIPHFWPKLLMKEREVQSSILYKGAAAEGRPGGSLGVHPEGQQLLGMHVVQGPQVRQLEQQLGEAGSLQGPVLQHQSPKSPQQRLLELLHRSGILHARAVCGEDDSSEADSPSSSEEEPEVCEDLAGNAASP

ClC1=C(Cl)[C@]2(Cl)[C@@H]3[C@@H](Cl)[C@H]4O[C@H]4[C@@H]3C1(Cl)C2(Cl)Cl
active: [7] 11.5 µM | [11] 11.9 µM
inactive: [1] | [2] | [3] | [4] | [5] | [6] | [8] | [9] | [10] | [12] | [13] | [14] | [15]

c1ccc(-c2ccccc2)cc1
active: [2] 110 µM
inactive: [1] | [3] | [4] | [5] | [6] | [7] | [8] | [9] | [11] | [12] | [16] | [17] | [13] | [14] | [15]

CCCCCCCCOC(=O)c1ccccc1C(=O)OCCCCCCCC
active: [7] 12.9 µM
inactive: [1] | [2] | [3] | [4] | [5] | [6] | [8] | [9] | [11] | [12] | [16] | [13] | [14] | [15]

CC(c1ccc(O)cc1)(c1ccc(O)cc1)c1ccc(O)cc1
active: [4] 6.69 µM | [5] 31.1 µM | [6] 18.9 µM | [7] 28.5 µM | [10] 17.7 µM | [11] 28 µM | [17] 31.9 µM | [13] 20 µM
inactive: [1] | [3] | [8] | [9] | [12] | [15]

C1CC2OC2CC1C1CO1 (stereo not drawn)
inactive: [18] | [3] | [4] | [5] | [6] | [7] | [8] | [9] | [10] | [11] | [12] | [13] | [14] | [15]

CCNc1nc(NC(C)C)nc(SC)n1
inactive: [1] | [2] | [19] | [3] | [4] | [5] | [6] | [7] | [8] | [9] | [10] | [11] | [12] | [13] | [15]

Cc1ccccc1CO[C@@H]1C[C@@]2(C(C)C)CC[C@]1(C)O2
inactive: [1] | [2] | [3] | [4] | [5] | [6] | [7] | [8] | [9] | [10] | [12] | [13] | [15]
active: [11] 31.3 µM
